Measurements from PubChem BioAssay (NCATS).
Results filed as inconclusive are left out. Where a call stands in place of a potency, no number is given. Calls of active or inactive are those of the source. Unless noted, the call rests on the fitted dose curve; in most records, active means well fitted curve in the direction sought with a large enough effect; inconclusive means small, poorly fitted or top-dose-only effect, or another doubt; inactive means no such curve, though single readings can be large; an effect the other way counts as inactive or inconclusive.

Legend:
[1] = qHTS assay for measurement of the activity of small molecule inhibitors on Zika virus induced Caspase-3 activity in human iPSC derived neural progenitor cells (hNPCs) (AID 1224857); further: nearly all actives have a fitted effect of over 65% in size
Summary of the method: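 Human iPSC-derived neural progenitor cells pretreated 1 hr with compounds, then infected with Zika virus (2 FFU/cell) for 6 hours at 37 C. Caspase-3/7 measured by Caspase-Glo luminescence; % inhibition calculated from induction scaled to uninfected (0%) and infected (100%) wells.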

[2] = qHTS assay for measurement of the activity of small molecule inhibitors on Zika virus induced Caspase-3 activity in human astrocytoma cells (AID 1224859)
Summary of the method: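 SNB-19 astrocytoma cells, 250/well, pretreated 1 h with compounds, then Zika virus at 2 FFU/cell for 6 h at 37 C; Caspase-Glo 3/7 luminescence after 30 min; percent inhibition normalised to uninfected and infected controls.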

[3] = P-glycoprotein substrates identified in KB-8-5-11 adenocarcinoma cell line, qHTS therapeutic library screen (AID 1346987); further: nearly all actives have a fitted effect of over 65% in size; further: potency means the concentration at half of the fitted maximal effect
Summary of the method: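 KB-8-5-11, a colchicine-selected P-gp-overexpressing KB-3-1 subline, was grown without colchicine for the assay. Cells were seeded at 500 cells/well, dosed in concentration-response and incubated 72 h at 37 degree C, 5% CO2. Viability was read by CellTiter-Glo luminescence.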

[4] = qHTS of pediatric cancer cell lines to identify multiple opportunities for drug repurposing: Primary screen for TC32 cells (AID 1347089); further: nearly all actives have a fitted effect of over 60% in size; further: potency means the concentration at half of the fitted maximal effect
Summary of the method: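 TC32 cells, 500-1,000/well in growth medium, compound-treated 48 h at 37 °C; viability from CellTiter-Glo luminescence. Primary screen: MIPE 11-point (0.78 nM–46 µM final), NPC 8-point (0.59 nM–46 µM final); confirmatory at 11-point dilutions.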

[5] = qHTS of pediatric cancer cell lines to identify multiple opportunities for drug repurposing: Primary screen for DAOY cells (AID 1347090); further: nearly all actives have a fitted effect of over 55% in size; further: potency means the concentration at half of the fitted maximal effect
Summary of the method: (§1)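 Eight- or eleven-point concentration series, 48 h treatment at 37 degrees C in growth media; readout CellTiter-Glo luminescence. Potency and efficacy were taken from the concentration-response curves.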

[6] = qHTS of pediatric cancer cell lines to identify multiple opportunities for drug repurposing: Primary screen for SJ-GBM2 cells (AID 1347091); further: potency means the concentration at half of the fitted maximal effect
Summary of the method: as §1

[7] = qHTS of pediatric cancer cell lines to identify multiple opportunities for drug repurposing: Primary screen for A673 cells (AID 1347092); further: nearly all actives have a fitted effect of over 45% in size; further: potency means the concentration at half of the fitted maximal effect
Summary of the method: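 A673 cells (500-1,000 cells/well) were treated 48 hours at 37 degrees C with compounds at 11-point (0.78 nM to 46 µM) or 8-point (0.59 nM to 46 µM) dilutions. Viability read by CellTiter-Glo luminescence; concentration-response curves fitted.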

[8] = qHTS of pediatric cancer cell lines to identify multiple opportunities for drug repurposing: Primary screen for BT-37 cells (AID 1347094); further: potency means the concentration at half of the fitted maximal effect
Summary of the method: (§2)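 Cells plated at 500-1,000/well in growth medium, compounds added after 5 h. MIPE tested at 11 points (from 0.78 nM), NPC at 8 points (from 0.59 nM). CellTiter-Glo luminescence after 48 h; concentration-response curves from primary screen.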

[9] = qHTS of pediatric cancer cell lines to identify multiple opportunities for drug repurposing: Primary screen for NB-EBc1 cells (AID 1347095); further: potency means the concentration at half of the fitted maximal effect
Summary of the method: as §2

[10] = qHTS of pediatric cancer cell lines to identify multiple opportunities for drug repurposing: Primary screen for U-2 OS cells (AID 1347096); further: nearly all actives have a fitted effect of over 50% in size; further: potency means the concentration at half of the fitted maximal effect
Summary of the method: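 Cells (500-1,000/well) in growth media were settled 5 h at 37 degrees C, then given compounds for 48 h. Viability was read as CellTiter-Glo luminescence. Primary runs used MIPE at 11 points (0.78 nM-46 µM) and NPC at 8 points (0.59 nM-46 µM); follow-ups used 11 points.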

[11] = biological target: Atrial natriuretic peptide receptor 1 (Homo sapiens) (UniProt P16066); assay: Natriuretic polypeptide receptor (hNpr1) antagonism - Pilot screen (AID 1347049; calls by dose curve;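 further: agonist-evoked cGMP luminescence read 20 min after hNppA addition; series mostly up to about 58 µM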)
Summary of the method: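 HEK293 cells co-expressing hNpr1 and the GloSensor pGS-40F cGMP luciferase sensor were preloaded with 2% GloSensor reagent for 2 h. Compounds were added for 30 min at room temperature, then cells were stimulated with 0.1 nM hNppA for 20 min before luminescence readout.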

[12] = biological target: Atrial natriuretic peptide receptor 2 (Homo sapiens) (UniProt P20594); assay: Natriuretic polypeptide receptor (hNpr2) antagonism - Pilot subtype selectivity assay (AID 1347050; calls by dose curve; further: potency means the concentration at half of the fitted maximal effect)
Summary of the method: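 cGMP-sensor HEK293/hNpr2 cells; 2% GloSensor reagent 2 h RT; compounds 30 min; baseline luminescence read; 1 nM hNppC agonist 20 min RT; final luminescence read by CCD camera. Antagonism = reduced post-agonist signal.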

[13] = NS1 protein of Zika virus - qHTS assay to identify small molecule inhibitors in human HEK 293 cells (AID 1347053); further: series mostly up to about 46 µM; nearly all actives have a fitted effect of over 55% in size
Summary of the method: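 HEK 293; 20 h pre-culture, 37 C/5% CO2; cpd 1 h pre-infection; ZIKV MR766, MOI = 0.5, 24 h, 37 C; TR-FRET NS1 readout (two anti-NS1 Abs); norm. to no-virus vs infected.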

[14] = biological target: T1, Tyrosine-protein phosphatase non-receptor type substrate 1 (Homo sapiens) + Leukocyte surface antigen CD47 (Homo sapiens) (UniProt P78324+Q08722); assay: CD47-SIRPalpha protein protein interaction - LANCE assay qHTS validation (AID 1347057; active means well fitted curve in the direction sought with a large enough effect in the signal ratio, with a control signal flat, not every such curve was filed as active; the % refers to the signal ratio; further: series mostly up to about 38 µM)
Summary of the method: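 First, His-tagged CD47 and Eu-labelled anti-His antibody met the compound for 30 min; next, site-specifically biotinylated SIRPalpha was added for 30 min; finally streptavidin-APC was added before reading the TR-FRET ratio.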

[15] = biological target: T1, Tyrosine-protein phosphatase non-receptor type substrate 1 (Homo sapiens) + Leukocyte surface antigen CD47 (Homo sapiens); assay: CD47-SIRPalpha protein protein interaction - Alpha assay qHTS validation (AID 1347059);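 further: bead proximity luminescence from CD47 binding SIRPalpha after compound preincubation with SIRPalpha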
Summary of the method: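 Soluble extracellular domains: Avi-tag biotinylated SIRPalpha (25 nM) preincubated 30 min RT with compound, then 6His-CD47 (12.5 nM) 30 min; Ni-NTA acceptor and streptavidin donor beads (10 ug/mL) 30 min, AlphaScreen read. PBS pH 7.4, 0.05% IGEPAL.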

[16] = qHTS of pediatric cancer cell lines to identify multiple opportunities for drug repurposing: Primary screen for Saos-2 cells (AID 1347097); further: nearly all actives have a fitted effect of over 40% in size; further: potency means the concentration at half of the fitted maximal effect
Summary of the method: as §2

[17] = qHTS of pediatric cancer cell lines to identify multiple opportunities for drug repurposing: Primary screen for SK-N-MC cells (AID 1347093); further: potency means the concentration at half of the fitted maximal effect
Summary of the method: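 Metabolically active cells were quantified by ATP-dependent luminescence (CellTiter-Glo, 15 min at room temperature) following 48 h treatment. Cells had been plated at 500-1,000 per well and settled for 5 h beforehand.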

T1 sequence (P78324 whole entry, looked up): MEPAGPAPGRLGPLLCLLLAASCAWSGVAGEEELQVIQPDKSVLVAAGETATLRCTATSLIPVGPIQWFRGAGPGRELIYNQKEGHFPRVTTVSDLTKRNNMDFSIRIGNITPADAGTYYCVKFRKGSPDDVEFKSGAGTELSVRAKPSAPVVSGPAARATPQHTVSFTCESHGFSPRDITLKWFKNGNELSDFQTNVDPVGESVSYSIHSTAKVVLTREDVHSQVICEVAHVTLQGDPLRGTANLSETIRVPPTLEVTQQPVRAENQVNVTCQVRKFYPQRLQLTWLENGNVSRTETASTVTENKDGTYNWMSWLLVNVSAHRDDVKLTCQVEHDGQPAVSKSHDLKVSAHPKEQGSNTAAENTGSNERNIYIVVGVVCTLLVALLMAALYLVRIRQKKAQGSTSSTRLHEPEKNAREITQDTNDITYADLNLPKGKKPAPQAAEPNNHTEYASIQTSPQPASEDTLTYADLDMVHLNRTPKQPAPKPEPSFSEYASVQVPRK
T1 sequence (Q08722 whole entry, looked up): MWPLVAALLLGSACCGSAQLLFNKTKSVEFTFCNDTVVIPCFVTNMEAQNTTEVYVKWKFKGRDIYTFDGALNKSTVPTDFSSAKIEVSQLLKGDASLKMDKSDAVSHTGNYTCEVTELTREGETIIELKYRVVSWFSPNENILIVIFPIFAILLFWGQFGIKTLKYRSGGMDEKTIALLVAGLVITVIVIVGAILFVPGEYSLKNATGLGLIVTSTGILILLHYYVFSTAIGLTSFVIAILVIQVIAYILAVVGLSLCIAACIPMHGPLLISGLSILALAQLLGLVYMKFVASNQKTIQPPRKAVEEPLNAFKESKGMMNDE
Chain of Atrial natriuretic peptide receptor 1 (Homo sapiens) (P16066 whole entry, looked up): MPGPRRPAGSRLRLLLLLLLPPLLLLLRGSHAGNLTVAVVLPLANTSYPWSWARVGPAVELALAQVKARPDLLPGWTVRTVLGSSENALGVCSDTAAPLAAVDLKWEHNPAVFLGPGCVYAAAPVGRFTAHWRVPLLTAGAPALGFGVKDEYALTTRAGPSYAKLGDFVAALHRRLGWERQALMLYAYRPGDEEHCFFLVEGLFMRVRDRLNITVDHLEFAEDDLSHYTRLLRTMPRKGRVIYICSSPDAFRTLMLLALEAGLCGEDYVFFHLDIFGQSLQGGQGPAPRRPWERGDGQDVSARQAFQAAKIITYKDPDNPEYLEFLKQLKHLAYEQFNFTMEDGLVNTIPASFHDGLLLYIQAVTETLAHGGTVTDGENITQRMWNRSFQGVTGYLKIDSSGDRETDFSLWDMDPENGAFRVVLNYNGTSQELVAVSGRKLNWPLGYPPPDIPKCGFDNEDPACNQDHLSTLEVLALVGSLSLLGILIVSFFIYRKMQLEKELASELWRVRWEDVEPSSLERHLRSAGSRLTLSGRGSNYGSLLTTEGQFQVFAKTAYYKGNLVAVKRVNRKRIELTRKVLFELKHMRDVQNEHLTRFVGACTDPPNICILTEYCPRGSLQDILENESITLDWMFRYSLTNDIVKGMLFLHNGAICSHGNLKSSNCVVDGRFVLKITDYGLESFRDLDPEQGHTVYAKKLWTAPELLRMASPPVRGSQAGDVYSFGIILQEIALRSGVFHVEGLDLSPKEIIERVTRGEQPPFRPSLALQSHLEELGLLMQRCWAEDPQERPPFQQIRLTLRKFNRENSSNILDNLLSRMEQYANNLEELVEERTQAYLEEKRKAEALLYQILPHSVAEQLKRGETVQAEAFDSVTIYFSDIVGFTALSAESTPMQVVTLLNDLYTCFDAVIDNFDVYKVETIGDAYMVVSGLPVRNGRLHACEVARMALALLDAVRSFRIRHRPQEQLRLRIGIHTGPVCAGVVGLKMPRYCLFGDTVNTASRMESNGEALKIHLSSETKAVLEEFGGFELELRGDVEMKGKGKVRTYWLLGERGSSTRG
Chain of Atrial natriuretic peptide receptor 2 (Homo sapiens) (P20594 whole entry, looked up): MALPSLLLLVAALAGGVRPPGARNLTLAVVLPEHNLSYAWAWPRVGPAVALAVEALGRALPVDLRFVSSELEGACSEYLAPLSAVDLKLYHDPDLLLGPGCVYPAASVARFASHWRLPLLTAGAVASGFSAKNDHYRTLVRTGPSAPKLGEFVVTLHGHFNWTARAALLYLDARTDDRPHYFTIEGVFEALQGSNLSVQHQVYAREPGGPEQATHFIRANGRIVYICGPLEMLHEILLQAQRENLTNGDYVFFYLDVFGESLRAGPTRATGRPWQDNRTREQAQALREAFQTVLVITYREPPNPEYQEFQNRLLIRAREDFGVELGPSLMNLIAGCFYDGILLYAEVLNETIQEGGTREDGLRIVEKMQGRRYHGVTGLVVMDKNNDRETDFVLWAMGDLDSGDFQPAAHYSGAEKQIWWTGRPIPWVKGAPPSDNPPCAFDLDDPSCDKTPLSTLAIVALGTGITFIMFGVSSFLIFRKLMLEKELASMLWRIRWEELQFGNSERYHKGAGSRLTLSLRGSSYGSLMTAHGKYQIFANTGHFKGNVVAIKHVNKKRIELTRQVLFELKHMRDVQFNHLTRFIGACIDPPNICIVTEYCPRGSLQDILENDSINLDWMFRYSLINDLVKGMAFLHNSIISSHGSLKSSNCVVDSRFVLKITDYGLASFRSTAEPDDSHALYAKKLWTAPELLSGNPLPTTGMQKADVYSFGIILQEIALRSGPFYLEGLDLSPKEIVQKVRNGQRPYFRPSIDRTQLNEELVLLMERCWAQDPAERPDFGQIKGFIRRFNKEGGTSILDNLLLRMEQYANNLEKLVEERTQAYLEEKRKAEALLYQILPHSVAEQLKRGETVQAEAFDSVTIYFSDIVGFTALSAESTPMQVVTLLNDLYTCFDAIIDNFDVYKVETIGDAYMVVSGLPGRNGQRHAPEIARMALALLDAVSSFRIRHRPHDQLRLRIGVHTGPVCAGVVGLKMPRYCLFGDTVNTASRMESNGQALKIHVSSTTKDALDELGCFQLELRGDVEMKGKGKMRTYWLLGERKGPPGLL

| Compound | Potency [1] | outcome [2] | Potency [3] | Potency [4] | Potency [5] | Potency [6] | Potency [7] | Potency [8] | Potency [9] | Potency [10] | Potency [11] | Potency [12] | Potency [13] | outcome [14] | Potency [15] | Potency [16] | Potency [17] |
| --- | --- | --- | --- | --- | --- | --- | --- | --- | --- | --- | --- | --- | --- | --- | --- | --- | --- |
| c1ccc2occc2c1 | inactive | inactive | inactive | inactive | inactive | inactive | inactive | inactive | inactive | inactive | – | – | – | – | – | – | – |
| Clc1ccc2c(c1)N=C(N1CCNCC1)c1ccccc1N2 | inactive | inactive | – | – | – | – | – | – | – | – | inactive | 14.7 µM (active) | inactive | inactive | inactive | – | – |
| CCN(CC)CCNC(=O)c1ccc(NS(C)(=O)=O)cc1 | inactive | inactive | – | – | – | – | – | – | – | – | inactive | – | inactive | inactive | inactive | – | – |
| Cc1cc(OCCOCC[N+](C)(C)Cc2ccccc2)ccc1C(C)(C)CC(C)(C)C | inactive | inactive | inactive | 26.4 µM (active) | – | 21.1 µM (active) | 10.6 µM (active) | 0.001 µM (active) | – | – | – | – | – | – | – | 13.3 µM (active) | – |
| CC(C)C[C@@H]1[C@H](c2ccccc2)OC(=O)N1CCCN1CCCCCC1 | inactive | inactive | – | inactive | inactive | inactive | inactive | inactive | inactive | inactive | – | – | inactive | – | – | – | inactive |
| CN1CC(=O)N2[C@H](c3ccc4c(c3)OCO4)c3[nH]c4ccccc4c3C[C@@H]2C1=O | inactive | inactive | – | inactive | inactive | inactive | inactive | inactive | inactive | inactive | – | – | inactive | – | – | – | inactive |
| Nc1ncnc2nc[nH]c12 | inactive | inactive | – | inactive | inactive | inactive | inactive | inactive | inactive | inactive | – | – | inactive | – | – | – | inactive |
| Cc1cccc(C)c1NC(=O)c1cc(S(N)(=O)=O)c(Cl)cc1O | inactive | inactive | inactive | inactive | inactive | inactive | inactive | – | inactive | – | – | – | – | – | – | inactive | inactive |
| CO[C@@H]1[C@@H](OC)[C@H](C)[C@@](O)(CC(=O)O)O[C@H]1[C@H](C)[C@H]1O[C@@]2(CC[C@@](C)([C@H]3CC[C@@](C)([C@@H]4O[C@@H]([C@H]5O[C@](C)(O)[C@H](C)C[C@@H]5C)C[C@@H]4OC4C[C@H](OC)[C@@H](OC)[C@H](C)O4)O3)O2)C[C@H](O)[C@H]1C (stereo partly drawn) | inactive | inactive | 8.2 µM (active) | 1.87 µM (active) | 3.35 µM (active) | – | 4.22 µM (active) | 0.389 µM (active) | 0.266 µM (active) | 8.41 µM (active) | – | – | – | – | – | 5.31 µM (active) | – |
| O=C(OCC1(COC(=O)c2cccnc2)CCCC(COC(=O)c2cccnc2)(COC(=O)c2cccnc2)C1O)c1cccnc1 | inactive | inactive | inactive | inactive | inactive | inactive | inactive | inactive | inactive | inactive | – | – | – | – | – | inactive | inactive |
| O=C1NC(=O)/C(=C/c2ccc3c(c2)OC(F)(F)O3)S1 | inactive | inactive | – | – | – | – | – | – | – | – | – | inactive | inactive | inactive | inactive | – | – |
| OCCCc1ccccc1 | inactive | inactive | inactive | inactive | inactive | inactive | inactive | inactive | inactive | inactive | – | – | – | – | – | inactive | inactive |
| Cc1ccc(O)cc1 | inactive | inactive | inactive | inactive | inactive | inactive | inactive | inactive | inactive | inactive | – | – | – | – | – | inactive | inactive |
| COC(=O)CCCCC(CCSS/C(CCO)=C(\C)N(C=O)Cc1cnc(C)nc1N)SC(C)=O (stereo not drawn) | inactive | inactive | – | inactive | inactive | inactive | inactive | inactive | inactive | inactive | – | – | inactive | – | – | – | inactive |
| O=C(O)CCCC[C@@H]1SC[C@@H]2NC(=O)N[C@@H]21 | inactive | inactive | inactive | inactive | inactive | inactive | inactive | inactive | – | inactive | – | – | – | – | – | – | inactive |
| Cc1c(C)c2c(c(C)c1OC(=O)CCC(=O)OCCO)CC[C@@](C)(CCC[C@H](C)CCC[C@H](C)CCCC(C)C)O2 | inactive | inactive | inactive | – | – | inactive | – | – | – | inactive | – | – | – | – | – | – | – |
| CCCCCCCCCCCC[N+](C)(C)Cc1ccccc1 | inactive | inactive | inactive | – | 16.8 µM (active) | inactive | 8.41 µM (active) | 15.5 µM (active) | inactive | – | – | – | – | – | – | 4.73 µM (active) | 2.66 µM (active) |
| CN1CCC(Nc2ncc3ncnc(Nc4ccc(F)c(Cl)c4)c3n2)CC1 | inactive | inactive | inactive | inactive | inactive | inactive | 21.1 µM (active) | 17.4 µM (active) | – | – | – | – | – | – | – | inactive | – |
| CCCCCC(=O)O[C@]1(C(C)=O)CC[C@H]2[C@@H]3CCC4=CC(=O)CC[C@]4(C)[C@H]3CC[C@@]21C | inactive | inactive | 10.3 µM (active) | inactive | 21.1 µM (active) | – | – | – | – | – | – | – | – | – | – | – | 13.3 µM (active) |
| CCC(=O)Oc1ccc2c(c1)CC[C@@H]1[C@@H]2CC[C@@]2(C)[C@H]1C[C@@H](OC(=O)CC)[C@@H]2OC(=O)CC | inactive | inactive | – | inactive | inactive | inactive | inactive | inactive | inactive | – | – | – | inactive | – | – | – | inactive |
| Nc1c[n+](N2CCOCC2)no1 | inactive | inactive | inactive | inactive | inactive | inactive | inactive | inactive | inactive | inactive | – | – | – | – | – | inactive | – |
